The source of these data is PubChem BioAssay.

“And” between values parts separate entries of the source, which are not always exact repeats. Equal entries are not always repeated. The source made the active and inactive calls.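 The calls were made as follows, unless noted: active = inhibition at or above 50% relative to wild type and mutant plate controls; inactive = inhibition below 50%.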

Assay [1] in a line: inhibitors of TNFa-induced NFkB p65 translocation, primary screen, imaging, HUVEC, MLSMR starter and 10KST1 sets (AID 438;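 active = inhibition above 20% together with a positive visual image hit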;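 also: compound added about 3h40 before a 20 min TNFalpha stimulation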;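 as to inhibition: signal is the nuclear over cytoplasmic p65 intensity ratio per well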). The settings on record: HUVEC TNFa-induced p65 nuclear translocation; cell count: measured here: nuclei count (cytotoxicity indicator), at 2.08 µM; inhibition: at 2 µM, stronger effect = higher value, 0% TNFa-plus-vehicle, 100% no-TNFa wells.
Assay [2] in a line: reduction of polyQ htt aggregates in cells – imaging, exon1htt(103Q)mCFP cells, high-content imaging, primary screen (AID 483;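 active = visual image review flags a hit and inhibition of aggregation exceeds 20%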;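 also: compound exposure lasted 3 days before fixation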;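 as to nuclei count: percent of the per-plate median nuclei count of sample wells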). Conditions: exon1htt(103Q)mCFP cell line, aggregate imaging, at 2 µM; inhibition of aggregation: stronger effect = higher value; nuclei count: measured here: cell count, toxicity.
The nature of assay [3]: endothelial E-selectin expression blockers – imaging, HUVEC, immunofluorescence, MLSMR starter and 10KST1 sets, primary screen (AID 487;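 active = visually confirmed hit in the image check and inhibition above 20%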;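 as to inhibition: signal is fraction of cell area covered by stained E-selectin grains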;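 as to nuclei count: 100% = median nuclei count of all wells on the same plate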). Conditions: HUVEC TNFalpha-induced E-selectin immunofluorescence imaging, at 2 µM; inhibition: stronger effect = higher value; nuclei count: measured here: cell number, toxicity.
Assay [4] in a line: Primary imaging screen for DUSP6 inhibitors that restore phospho-Erk in transfected HeLa cells, chemical complementation (AID 609;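 active = compounds giving at least 50% inhibition in the cell-based MKP-3 phosphatase rescue imaging test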;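 as to inhibition: phospho-Erk level distribution per well compared with pooled transfected vehicle control wells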). Conditions: HeLa MKP-3 transfected, phospho-Erk imaging KS statistic, at 10 µM, cells stimulated with TPA for 15 min.
In assay [5] the target is Dual specificity protein phosphatase 6 (Homo sapiens) (UniProt Q16828). The assay is described as above. The settings on record: HeLa MKP-3 transfected, phospho-Erk imaging KS statistic; at 10 µM; stronger effect = higher value; cells stimulated with TPA for 15 min.
In assay [6] the target is Voltage-gated potassium channel subunit beta-2 (Rattus norvegicus) (UniProt P62483). Kind of assay: inhibitors of rat Kvbeta2 reductase activity – biochemical, NADPH fluorescence, primary screen (AID 622;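 active = fluorescence slope higher than the sample average by over 3 SD, cut at about -0.22 in these data, passing the limit was not always enough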;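 also: slope of raw intensity against log time taken from 70 to 1610 s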). The settings on record: recombinant KvBeta, 4-cyanobenzaldehyde reduction, at 10 µM, stronger effect = higher value.
For assay [7] the target is unchanged. The experiment in a line: enhancers of rat Kvbeta2 NADPH turnover – biochemical, NADPH fluorescence, primary screen (AID 623;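 active = NADPH fluorescence slope more negative than the mean of all samples by about 3 SD, 99.7% confidence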;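 also: fluorescence intensity change per second fitted from 20 to 320 s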). The settings on record: Recombinant KvBeta, NADPH fluorescence decrease slope, 10 min; at 10 µM; stronger effect = lower value.
The target in assay [8] is Alpha-2C adrenergic receptor (Homo sapiens) (UniProt P18825). The experiment in a line: compounds altering alpha2C-coupled GIRK flux – cell-based, HEK293 alpha2C/GIRK1/2, thallium flux, primary screen (AID 624;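 active = fluorescence slope after compound addition differing from the mean of all screened samples at 99.7% confidence, in either direction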;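 also: slope of fluorescence ratio to pre-addition baseline per second over 15 to 24 s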). The settings on record: thallium flux BTC fluorescence, at 10 µM, actives lie on both sides.
The nature of assay [9]: inhibitors of larval lipid processing in zebrafish, primary screen, whole organism, PED6 fluorescence, gall bladder and intestine (AID 686;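 active = a full or partial loss of lipid-probe fluorescence in the fish gall bladder, intestine or both, judged by eye; inactive = no fluorescence loss, or compound toxic to the fish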;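 also: larvae 5 to 7 days old with five fish per well; signal comes from phospholipase A2 cleavage of quenched PED6 carried via bile; overnight exposure to compound and PED6 before scoring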). The settings on record: Zebrafish larvae PED6 lipid processing, fluorescence scoring; screened at 20 µM (by protocol).
Assay [10] is described as follows: loss of swimming-algae plug formation – whole organism, Chlamydomonas reinhardtii, WT vs cilia-less mutant, absorbance, 96-well, primary screen (AID 463189).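 Also: 0% = wild type cc124 cells in DMSO and 100% = ciliumless bld1 mutant cells.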 Conditions: Chlamydomonas reinhardtii gravitaxis, OD600 absorbance, 2 days; at 10 µM; stronger effect = higher value.
Assay [11] in a line: blockers of RIG-like receptor reporter activation – cell-based, Sendai virus stimulus, luciferase, 10K MLSCN set, TLR/RLR signaling modifier project, primary screen (AID 602276;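 active = inhibition at or above 50% at 10 µM; inactive = inhibition below 50%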;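 also: firefly luciferase from ISG56 promoter only with Renilla not read in this screen; 0% = Sendai virus plus DMSO and 100% = medium plus DMSO without virus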). Conditions: HEK293 RL24 IRF3 luciferase reporter, at 10 µM, stronger effect = higher value. A general note: A reporter such as luciferase makes a cellular process visible.
Assay [12] is described as follows: TLR3 IRF3 reporter activation blockers – cell-based, poly I:C stimulus, luciferase, 10K MLSCN set, primary screen (AID 602277;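 active = inhibition of the reporter signal at or above 50%; inactive = inhibition below 50%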). Conditions: HEK293-TLR3 RL24 IRF3 luciferase reporter, at 10 µM, stronger effect = higher value.
Where [13] appears, read: measured here: cell density z-score.
Setting [14] is: measured here: nuclear c-Myc green intensity z-score.
The mark [15] stands for this setting: measured here: nuclear pErk red intensity z-score, stronger effect = higher value.

Sequence of Dual specificity protein phosphatase 6 (Homo sapiens) (Q16828 whole entry, looked up): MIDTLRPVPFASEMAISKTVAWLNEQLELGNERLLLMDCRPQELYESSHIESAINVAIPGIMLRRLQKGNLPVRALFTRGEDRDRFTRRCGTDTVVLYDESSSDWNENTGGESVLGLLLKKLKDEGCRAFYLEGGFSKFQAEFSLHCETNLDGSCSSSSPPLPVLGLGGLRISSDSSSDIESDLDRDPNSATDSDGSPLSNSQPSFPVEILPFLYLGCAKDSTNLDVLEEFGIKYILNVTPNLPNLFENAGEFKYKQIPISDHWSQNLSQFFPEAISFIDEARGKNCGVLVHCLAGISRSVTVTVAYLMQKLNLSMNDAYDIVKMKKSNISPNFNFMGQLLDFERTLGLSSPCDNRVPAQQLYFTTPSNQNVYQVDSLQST
Sequence of Alpha-2C adrenergic receptor (Homo sapiens) (P18825 whole entry, looked up): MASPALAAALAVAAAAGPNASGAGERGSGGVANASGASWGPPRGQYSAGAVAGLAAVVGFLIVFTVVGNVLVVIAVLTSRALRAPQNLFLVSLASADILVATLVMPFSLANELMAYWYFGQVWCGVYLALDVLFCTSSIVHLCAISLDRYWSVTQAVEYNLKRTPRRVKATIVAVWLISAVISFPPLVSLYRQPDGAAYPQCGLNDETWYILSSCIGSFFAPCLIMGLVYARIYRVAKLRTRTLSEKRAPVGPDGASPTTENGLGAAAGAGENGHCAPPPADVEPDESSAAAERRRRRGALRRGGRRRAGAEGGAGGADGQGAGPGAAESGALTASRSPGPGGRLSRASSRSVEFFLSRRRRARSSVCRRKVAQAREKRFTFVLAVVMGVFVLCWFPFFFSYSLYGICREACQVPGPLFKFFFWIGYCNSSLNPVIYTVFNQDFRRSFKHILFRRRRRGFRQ
Sequence of Voltage-gated potassium channel subunit beta-2 (Rattus norvegicus) (P62483 whole entry, looked up): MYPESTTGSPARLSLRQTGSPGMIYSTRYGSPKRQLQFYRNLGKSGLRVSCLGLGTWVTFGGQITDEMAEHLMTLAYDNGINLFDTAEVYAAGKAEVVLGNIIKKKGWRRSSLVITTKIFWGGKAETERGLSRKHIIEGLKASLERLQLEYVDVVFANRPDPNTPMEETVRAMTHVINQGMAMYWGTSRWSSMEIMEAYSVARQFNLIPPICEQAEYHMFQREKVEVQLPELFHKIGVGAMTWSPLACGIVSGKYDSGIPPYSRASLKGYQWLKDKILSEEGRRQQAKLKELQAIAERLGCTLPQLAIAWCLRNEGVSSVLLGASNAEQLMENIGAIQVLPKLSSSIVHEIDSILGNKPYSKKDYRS

As for `COc1ccc(CCN2CCC(Nc3nc4ccccc4n3Cc3ccc(F)cc3)CC2)cc1`, the cell count in assay [1] came out at 525. The inhibition is -1.3% (inactive) in assay [1]; -28.6% (inactive) in assay [3]; 7.39% (inactive) in assay [5]; 133% (active) in assay [10]; -3.81% (inactive) in assay [11]; -23.6% (inactive) in assay [12]. Besides, the inhibition of aggregation in assay [2] is -3% (inactive). The nuclei count in assay [2] worked out at 83.3%; in [3], 107%. In addition, the z-score is -0.393 in assay [4] (setting [13]), 1.49 in assay [4] (setting [14]) and 0.359 in assay [4] (setting [15]). In addition, the fluorescence slope in assay [6] is -0.513 (inactive). Moreover, the NADPH fluorescence slope in assay [7] was -0.000106 (inactive). Further, the slope in [8] was 0.00466 (inactive). The result in assay [9] was inactive.

On to `CC(C)NCC(O)COc1ccc(CCOCC2CC2)cc1` (stereo not given), for which the cell count in [1] came to 564. The inhibition in assay [1] was -5.6% (inactive); in [3] it was -146% (inactive); in assay [5], 1.48% (inactive); in assay [10] it was 7.04% (inactive) and 48.4% (inactive); in [11], 12.5% (inactive); in assay [12], 37.3% (inactive). Besides, the inhibition of aggregation in [2] is 10.6% (inactive). For the same compound, the nuclei count was 102% in assay [2] and 119% in [3]. For the same compound, the figures for the z-score in [4] (setting [13]), in assay [4] (setting [14]) and in [4] (setting [15]) were -0.149, 0.261 and 0.0924, respectively. Further, the fluorescence slope in assay [6] was -0.454 (inactive). The NADPH fluorescence slope in [7] is -2.4e-05 (inactive). Moreover, the slope in assay [8] was 0.0053 (inactive). For the same compound, the outcome in [9] was inactive.

Regarding `Nc1ccc(S(=O)(=O)Nc2ccccn2)cc1`, the cell count in assay [1] worked out at 684. Further, the inhibition in assay [1] is 5.6% (inactive); in [3] it was -123% (inactive); in [5] it was 12.4% (inactive); in [10], 4.41% (inactive); in [11] it was 12.4% (inactive); in assay [12], 42.5% (inactive). Further, the inhibition of aggregation in [2] was 15.6% (inactive). Moreover, the nuclei count stood at 101% in [2] and 131% in assay [3]. In addition, the z-score is -1.05 in assay [4] (setting [13]), -1.54 in [4] (setting [14]) and 0.683 in assay [4] (setting [15]). The fluorescence slope in [6] is -0.459 (inactive). For the same compound, the NADPH fluorescence slope in [7] was -4.9e-05 (inactive). Also, the slope in assay [8] is 0.00448 (inactive). In [9], the result was inactive.

With `O=C(O)/C=C/c1ccc(O)c(O)c1`, the cell count in [1] stood at 613. The inhibition was 4% (inactive) in assay [1]; -48.2% (inactive) in [3]; 10.2% (inactive) in [5]; -2.7% (inactive) and 27.7% (inactive) in assay [10]; 8.79% (inactive) in [11]; 43.2% (inactive) in assay [12]. In [2], the inhibition of aggregation is 8.3% (inactive). For the same compound, the nuclei count in [2] amounted to 103%; in [3], 116%. In addition, the z-score in assay [4] (setting [13]) was -0.618; in [4] (setting [14]) it was -0.142; in assay [4] (setting [15]) it was -0.455. Also, in assay [6], the fluorescence slope is -0.453 (inactive). For the same compound, the NADPH fluorescence slope in assay [7] is -6.6e-05 (inactive). Also, in [8], the slope is 0.00437 (inactive). For the same compound, in assay [9], the compound was classed as inactive.

Take `CC(=O)OCC(=O)[C@@]1(O)[C@H](C)C[C@H]2[C@@H]3CCC4=CC(=O)C=C[C@]4(C)[C@@]3(F)[C@@H](O)C[C@@]21C`: in assay [1], the cell count was 499. Besides, the inhibition is -5.8% (inactive) in assay [1]; -54.1% (inactive) in [3]; -4.44% (inactive) in assay [5]; 26.6% (inactive) in assay [10]; 14.1% (inactive) in assay [11]; 31.9% (inactive) in assay [12]. Also, the inhibition of aggregation in assay [2] was 0.4% (inactive). Moreover, the nuclei count in [2] came out at 45.5%; in assay [3] it was 112%. Also, the z-score in assay [4] (setting [13]) was -0.698; in assay [4] (setting [14]), 0.622; in assay [4] (setting [15]) it was -0.569. Also, in [6], the fluorescence slope was -0.495 (inactive). For the same compound, in assay [7], the NADPH fluorescence slope was -3.4e-05 (inactive). In assay [8], the slope was 0.00493 (inactive). Further, the compound was classed as inactive in assay [9].

For orientation: inhibition means the change of the read-out against control, counted positive when it falls.
